Most compounds without a hit are left out; they make up all but 2.4% or so of the library.
D2 PAM-1 – Beta-Arrestin HTS for Positive Allosteric Modulators of the Human D2 Dopamine Receptor: Potentiators; potentiation, % (concentration not given with the values); DiscoveRx D2 beta-arrestin cells, luminescence, 90 min; 100% = 57 uM dopamine signal; D(2) dopamine receptor (Homo sapiens), P14416; 360,000 compounds, 0.23% hits; in the data active = potentiation above about 50%; inconclusive = mostly about 30% to 49%
Target sequence (P14416 whole entry, looked up): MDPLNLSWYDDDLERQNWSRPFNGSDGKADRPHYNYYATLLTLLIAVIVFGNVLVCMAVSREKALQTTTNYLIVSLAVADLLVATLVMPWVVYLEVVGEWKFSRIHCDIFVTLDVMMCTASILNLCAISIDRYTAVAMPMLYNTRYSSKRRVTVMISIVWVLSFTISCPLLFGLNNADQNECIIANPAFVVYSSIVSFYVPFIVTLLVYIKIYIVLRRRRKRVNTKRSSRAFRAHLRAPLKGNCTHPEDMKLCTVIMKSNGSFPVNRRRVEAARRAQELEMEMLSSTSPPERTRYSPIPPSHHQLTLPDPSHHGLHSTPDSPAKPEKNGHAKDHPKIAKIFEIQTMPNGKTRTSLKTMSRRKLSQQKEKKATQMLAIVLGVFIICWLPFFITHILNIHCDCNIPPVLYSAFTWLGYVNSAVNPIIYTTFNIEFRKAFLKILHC
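D2 cells co-treated with compound plus 50 nM dopamine (EC20) for 90 min at 37 deg C to detect potentiation. Beta-arrestin recruitment was read as enzyme-fragment luminescence after 1 h at ambient temperature. Full response was set by 57 uM dopamine.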
D2 ag-1 – HTS Assay for Allosteric Agonists of the Human D2 Dopamine Receptor: Primary Screen for Agonists; D(2) dopamine receptor (Homo sapiens), P14416; HEK293 T-REx D2 cells, calcium flux agonist mode; activation, % at 2 µM; 340,000 compounds, 0.53% hits; AID 485358, 2010;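 active = activation over 3 SD above normal in the single-dose calcium agonist read, cut at about 30% in these data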; note: 0% is about no effect
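Agonism is scored from calcium flux in a force-coupled, inducible HEK293 cell line expressing D2, read kinetically for 180 s after compound addition against dopamine controls.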
D2 ag-2 – Beta-Arrestin HTS for Positive Allosteric Modulators of the Human D2 Dopamine Receptor: Agonists; D(2) dopamine receptor (Homo sapiens), P14416; DiscoveRx PathHunter D2 beta-arrestin, luminescence, 90 min; 100% = 57 uM dopamine signal; activation, % (test concentration not listed); 360,000 compounds, 0.084% hits; in the data active = activation above about 40%; inconclusive = between about 15% and that limit
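DiscoveRx PathHunter D2 beta-arrestin cells (2,100/well) attached overnight, then compound-stimulated 90 min at 37 C in HBSS/10 mM HEPES/0.1% Tween-20 buffer; beta-galactosidase complementation read by luminescence after 1 h at ambient temperature. Dopamine 57 uM final (EC100) as control.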
D2 antagonist – HTS Assay for Allosteric Antagonists of the Human D2 Dopamine Receptor: Primary Screen for Antagonists | D(2) dopamine receptor (Homo sapiens), P14416 | HEK293 TREx D2 cells, calcium flux, dopamine EC80 | inhibition, % at 10 µM | 340,000 compounds, 2% hits | AID 485344, 2010; in the data active = inhibition above about 30%; inactive = below that, where a call was filed; note: 0% is about no effect
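Overnight-induced (tetracycline, 30 C) HEK293 T-REx cells carrying force-coupled D2 receive a no-wash calcium dye, then compound, then EC80 dopamine at 180 s; signals are read kinetically throughout.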
D2 PAM-2 – HTS Assay for Positive Allosteric Modulators of the Human D2 Dopamine Receptor: Primary Screen for Potentiators; HEK293 T-REx D2, calcium flux, EC20 dopamine potentiation; potentiation, % at 10 µM; 340,000 compounds, 0.34% hits;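 active = potentiation over 3 SD above the plate norm, cut at about 30% in these data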; note: 0% is about no effect
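Potentiation of an EC20 dopamine calcium response measured kinetically over 180 s, after a preceding 180 s compound-only read flagging agonists. Cells: inducible Hek293 Trex D2 line, 4000/well, cultured overnight at 30 C before dye loading.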
* = called active by the depositor; ? = inconclusive; · = no result shown.

SMILES	D2 PAM-1	D2 ag-1	D2 ag-2	D2 antagonist	D2 PAM-2
COCCn1nnnc1C(c1ccc(O)c(OC)c1)N1CCc2ccccc2C1 (configuration not stated)	-1.3	0.9	1.9	43.6*	-18.3
CC12CCC(=O)N1C(C(=O)N1CCN(c3cccc(Cl)c3)CC1)CS2 (configuration not stated)	6.4	0.9	11.4	70.7*	-19.2
CCOCCCNC(=O)Nc1cc(C(=O)NCc2ccc(C(C)C)cc2)ccc1N1CCCC1	·	0.4	·	·	12.9
Clc1cccc2c1CCN(Cc1nc(-c3cnccn3)no1)C2	-1.5	1.1	-5.4	40.0*	-11.3
COc1ccc(-c2cc3ccccc3n2CC(O)CN2CCCCC2)cc1 (configuration not stated)	-23.5	0.6	-0.2	42.9*	-22.2
Cc1ccc([N+](=O)[O-])cc1NC(=O)C1CCCC1	-12.1	1.9	-0.5	-0.2	-1.0
CCN(CC)c1ccc(/C=C(/C#N)C(=O)NCc2ccccc2)o1	-36.3	42.6*	-3.4	9.8	-15.7
Cc1ccc2c(c1)c1c(c(=O)n(-c3ccccc3C)c(=O)n1Cc1cccc(F)c1)n2C	·	·	·	·	-0.8
CCCCSCCCNC(=O)c1cc(-c2cccnc2)nc2ccc(S(=O)(=O)N3CCC(C)CC3)cc12	·	0.9	·	·	3.0
CCOC(=O)N1CCC(NC(=O)c2ccc(Cl)cc2)CC1	-13.1	0.3	-4.5	2.4	-6.3
COc1cc(CNC(=O)CSCc2nc3cccnc3n2C2CCCCC2)cc(OC)c1OC	·	0.0	·	·	16.0
CCOC(=O)c1cc(-c2ccccc2)n(CC(=O)Nc2ccccc2OCC)c1C	·	0.0	·	·	3.6
C[C@H](N)c1nnc(SCC(=O)c2ccc(Cl)cc2)o1	9.6	1.5	0.5	40.4*	8.4
CCOC(=O)c1cc(-c2ccc(OC)cc2)n(CCC(=O)Nc2cccc(C(C)=O)c2)c1C	·	-0.2	·	·	0.6
CCOC(=O)c1c(C)oc2c1c(CN1CCN(C(=O)OCC)CC1)c(O)c1ccccc12	74.9*	0.7	?	4.5	-2.6
CCOC(=O)C1=C(CNCc2ccccc2)NC(=O)NC1c1ccc(C)cc1 (configuration not stated)	·	-0.3	·	·	2.1
Cc1ccc(-n2c(SCC(N)=O)nc3c(oc4ccccc43)c2=O)cc1C	·	8.4	·	·	6.1
COc1cc(-c2nc(-c3ccc4c(c3)[nH]c(=O)n4C)no2)cc(OC)c1OC	·	0.9	·	·	10.1
CCc1cccc(NC(=O)CSc2ncc3c(n2)-c2cc(Cl)ccc2N(C)S3(=O)=O)c1	·	0.1	·	·	4.2
COc1ccccc1CNC(=O)C1CCCN(c2nnc(-n3c(C)ccc3C)s2)C1 (configuration not stated)	·	-1.3	·	·	11.0
COc1ccc([N+](=O)[O-])cc1NC(=O)C(C)OC(=O)Cn1[nH]c(=O)c2ccccc2c1=O (configuration not stated)	-6.0	-0.2	-6.1	35.8*	-1.4
O=C(COc1ccc(Cl)cc1)NCCc1csc(-c2cccc(F)c2)n1	·	1.0	·	·	-9.4
COc1cc(/C=C2/C(=O)CNC2=O)ccc1O	-1.2	37.0*	-1.0	3.2	-18.0
COc1cc(C2CC(=O)Oc3c(C(CCN4CCCC(C)C4)c4ccc(N(C)C)cc4)c(OC)cc(OC)c32)cc(OC)c1OC (configuration not stated)	-23.7	0.2	0.8	43.7*	-18.2
Cc1ccc(OCCSc2ncccn2)c(C)c1	-16.1	-1.5	-1.5	36.7*	10.0
CCN(CC)C(=O)CSc1nc2nc(C)cc(C)c2c(=O)[nH]1	-2.2	-0.3	2.1	-15.1	-5.6
O=c1c(Cl)nc2cc(Cl)ccc2n1CCNc1ncc(C(F)(F)F)cc1Cl	18.0	0.1	-2.4	0.8	46.6*
CCC1CN(C(=O)N2CCC(C(=O)NCCc3ccccc3Cl)CC2)c2cc(C)ccc2O1 (configuration not stated)	·	0.3	·	·	-4.7
